PubChem BioAssay (NCI)
“And” between values parts separate entries of the source, which are not always exact repeats. Equal values may be shown once. This is part of a sample that, as a whole, favours compounds with a hit. Of some 83,000 tested, about 20% had one in any assay.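 For each line, cells grew in 96-well plates with the test compound present at a single concentration for 48 hours.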 The source made the active and inactive calls. How the source made its calls: active means growth percent below 10; inactive means the rest.

These molecules were tested on MDA-MB-468 breast (assay: NCI-60 one-dose screen, 48 h (100 = growth as untreated, 0 = no growth, -100 = all killed)). Details: 10 µM unless noted.
`CN1C2CCC1/C(=C\c1ccc(F)cc1)C(=O)/C2=C/c1ccc(F)cc1` was tested, and the growth was 28.8% (inactive). With `Cc1ccc2c(c1)CC(O)CC1C(=O)N(CCO)CC(=O)N21` (stereo not given) the growth was 96% (inactive). `Cc1[nH]c(C(=O)Nc2ccccc2OCc2cccc(C(=O)NC3CCCNC3)c2)c(Cl)c1Cl` (stereo not given) was tested, and the growth was -80.6% (active). With `COc1ccc(Nc2ncccc2/C=C/C(=O)c2cc(OC)c(OC)c(OC)c2)cc1` the growth was -62.1% (active). With `O=C(CCC(=O)N1CCOCC1)OCCCCCCSc1ccc([N+](=O)[O-])c2nonc12` the growth was -43.1% (active). With `Cc1ccc(-c2nc3ccc(Cl)cn3c2NC2CCCCC2)o1` the growth was 78.2% (inactive). With `CC(SC(C)C(=O)N/N=C/c1cccc(Cl)c1)C(=O)N/N=C\c1cccc(Cl)c1` (stereo not given) the growth was 97.4% (inactive). `CCCCCCN(C)Cc1ccc(OCCOc2ccc(CN(C)CCCCCC)cc2)cc1` was tested, and the growth was -59.9% (active). In the case of `CC(C)=NOC(C)C(=O)O` (stereo not given), the growth is reported as 106% (inactive). With `S=C(SSC(=S)N(c1ccccc1)c1ccccc1)N(c1ccccc1)c1ccccc1` the growth was 107% (inactive). With `O=C(N/N=C/c1ccc2c(c1)OCO2)c1ccncc1` the growth was 116% (inactive) and 124% (inactive). `NC(=O)c1c(NC(=O)c2cccc(C(F)(F)F)c2F)sc2c1CCC(=O)C2` was tested, and the growth was -1.45% (active). For `C=C(CNCCc1ccc(O)cc1)[C@@H]1CC[C@]2(CO)CC[C@]3(C)[C@H](CC[C@@H]4[C@@]5(C)CCC(NCCO)C(C)(C)[C@@H]5CC[C@]43C)[C@@H]12` (stereo not given in full), the growth was -84.3% (active). `Cc1ccc2cnc(N)c(C#Cc3cc(C(=O)Nc4ccc(CN5CCN(C)CC5)c(C(F)(F)F)c4)cnc3C)c2c1` was tested, and the growth was 15.5% (inactive). For `Cc1cc(C(=O)Nc2cc(Nc3ncccc3-c3ncnc4nc[nH]c34)ccc2F)cc(C(C)(C)C#N)c1`, the growth was 87.7% (inactive). `O=C(CSc1nnc(-c2ccc3nc(-c4ccc(Cl)cc4)[nH]c3c2)o1)Nc1ccc(C(=O)/C=C/c2ccc(Cl)cc2)cc1` was tested, and the growth was 100% (inactive). With `C(=N\OCCc1ccccc1)/c1ccccn1` the growth was 112% (inactive) and 107% (inactive). In the case of `COc1cccc(-c2cc(-c3cccs3)c(C#N)c(=O)[nH]2)c1`, the growth is reported as 107% (inactive). For `COC(=O)C1=C(C(=O)ON)C2C=CC1(C(Cc1ccccc1)Nc1ccccc1)O2` (stereo not given), the growth was -45% (active). For `O=C(Nc1ccc(Br)cc1)Nc1ccccc1Cl`, the growth was 69.2% (inactive). With `COc1ccc(-c2ccc(-c3ccc(C(=N)N)cc3)s2)cc1Cl` the growth was -65% (active). For `COc1cc(NC(=O)C#Cc2ccccc2)c(OC)cc1Cl`, the growth was 70.9% (inactive). For `CCCNCC(=O)Nc1ccc(C(=O)OC(C)(C)CC)cc1`, the growth was 102% (inactive). With `CCOC(=O)c1c(Nc2ccccc2)nn2c(-c3cccs3)ccnc12` the growth was 73.3% (inactive). For `COc1ccccc1N1CCN(C2=NN=C(c3cccc(Cl)c3)c3ccccc3C2)CC1`, the growth was -1.01% (active). With `Cc1c(C(N)=O)sc2c1c(=O)n(Cc1ccccc1)c1nnc(-c3ccc(Br)cc3)n21` the growth was 29.8% (inactive). `O=C(Nc1ccc(Br)cc1)C1=NCCCCN1` was tested, and the growth was 97.6% (inactive). For `COc1ccc(/C=C/C(=O)c2c(O)c(C)c(O)c3c2OC2=CC(O)=C(C(C)=O)C(=O)[C@]23C)cc1`, the growth was -40.1% (active). In the case of `CCN(CC)CCCC(Nc1c2ccc(Cl)cc2nc2ccc(OC)cc12)c1ccncc1` (stereo not given), the growth is reported as 88.5% (inactive). With `CC(C)=C1C=C2CC[C@@H]3[C@](C)(CCC[C@@]3(C)C(=O)O)[C@H]2CC1` the growth was 0.17% (active). For `O=C(OCC(O)C1OC(c2ccccc2)OC(COC(=O)c2ccccc2)C1O)c1ccccc1` (stereo not given), the growth was 100% (inactive). With `CCN(CC)c1ccc2c(c1)Oc1nc(N)c(C#N)c(N)c1C2Sc1ccc(F)cc1` (stereo not given) the growth was -70.1% (active). `O=C1COCCN1c1ccc(Nc2nc(Cl)nc(N3CCOCC3)n2)cc1` was tested, and the growth was 87.2% (inactive). In the case of `C[C@@H]1CCC[C@H]1CC(N)C(=O)O` (stereo not given in full), the growth is reported as 92.8% (inactive). For `CC(O)C(N)=O` (stereo not given), the growth was 107% (inactive). In the case of `CN(C)CN1CCN(c2ccc3nc(-c4ccc5nc(-c6ccc(C(F)(F)F)cc6)[nH]c5c4)[nH]c3c2)CC1`, the growth is reported as 13.7% (inactive). With `CN(C)c1ccc(/C=N/NC(=O)c2cccc3ccccc23)c(Cl)c1` the growth was -7.38% (active). In the case of `O=C(/C=C/c1cccnc1)NCCCCC1CCCN(C(=O)c2ccccc2)C1` (stereo not given), the growth is reported as 87.9% (inactive). With `COc1ccc(C/C(C)=C(\c2ccc(O)cc2)c2ccc(OCCCN(C)C)cc2)cc1` the growth was 86.8% (inactive). For `O=Cc1ccc(-c2cn3ccnc3c(-c3ccc4ncn(Cc5ccccc5)c4c3)n2)cc1`, the growth was 105% (inactive).
